About 79,000 compounds went through this panel and 15% of them were active in at least one assay; those are over-represented in the sample as a whole. Unmarked numbers belong to inactive results. The source made the active and inactive calls. Rule as the data show it: active = growth inhibition above about 70%; inactive = the rest.
experiment: NCI Yeast Anticancer Drug Screen. Data for the mec2-1 strain (AID 157); conditions: S. cerevisiae mec2-1 strain, at 50.0 µM, hits give high values
Method in brief: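 Test agents were screened against the mec2-1 yeast strain, with defined DNA repair or cell cycle alteration. Growth was scored as inhibition against vehicle-only controls.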

Compound	growth inhibition
Cc1ccc2c(c1)C1(OC(=O)c3ccccc31)c1ccc(F)cc1O2 (stereo not given)	12.8%
CCCCCCCSCC(O)COC(c1ccccc1)(c1ccccc1)c1ccccc1 (stereo not given)	-28.6%
COc1c(C)cc2c(C(C)C)c(O)c(O)c(C=O)c2c1O	88.2% (active)
O=C1CSC(=S)N1c1ccco1	-20.1%
Nc1nc(Cl)cc(Nc2cc(Cl)cc(Cl)c2)n1	53.6%
CC(C)C(=NNC(N)=O)C(C)C	2.2%
NC(Cc1cccs1)C(=O)O (stereo not given)	-21.9%
Cc1cc(N(CCC#N)CCC#N)ccc1/C(N=Nc1ccc([N+](=O)[O-])cc1)=N\NC(=O)c1cc(Cl)ccc1O	8.8%
Cc1ccc(C)c(NC(=O)C(=O)CC(=O)c2cccc3ccccc23)c1	-33.1%
CCc1nc(N)nc(N)c1-c1ccc(N(CC)Cc2ccccc2)c([N+](=O)[O-])c1	-3.05%
Cc1nc2ccc(N)cc2[nH]c1=O	7%
CCOC(=O)CNC(=O)C(Cc1ccccc1)NC(=O)CNC(=O)OCc1ccccc1 (stereo not given)	8.6%
Oc1c(Cl)cc(N=Cc2ccc(N(CCCCl)CCCCl)cc2)cc1Cl	14.7%
O=C1OC(=O)C2C3C=CC(C4C=C(C5CC5)C43)C12 (stereo not given)	-4.05%
Cc1ccc(N=C(N)NC#N)cc1	-46%
COCCCN1C(=O)C2c3[nH]c4ccccc4c3C3CCC(C(C)(C)C)CC3C2C1=O (stereo not given)	8.55%
CC(=O)N1CN=C2Sc3ccccc3N2C1	0.2%
CCCCCCC1OCC(C)([N+](=O)[O-])CO1 (stereo not given)	-8.8%
COc1ccccc1NC(=O)C1=C(C)NC(C)=C(C(=O)Nc2ccccc2OC)C1c1ccccc1Cl	-4.4%
Cc1ccc(-n2cc(-c3ccc(Cl)cc3)c3c(NNC(=S)NCc4ccccc4)ncnc32)cc1	35%

Compound	growth inhibition
Cc1cc(C)c2c(ccc3ccccc32)n1	-21.4%
C=C(C)S(=O)(=O)c1ccc(C)cc1	-16.4%
CCCCN=NNc1cn(C2OC(CO)C(O)C2O)c(=O)[nH]c1=O (stereo not given)	0.9%
CC(C)CCOC(=O)C(C)(O)C(Cl)c1ccccc1 (stereo not given)	2.55%
CCCNC(=S)N/N=C\C(C)=N\Nc1ccc(Cl)cc1	16.2%
[Br][Pt+2][Br].[NH-]c1ccc(F)cc1.[NH-]c1ccc(F)cc1	9.2%
C(=N\c1oc(-c2ccccc2)nc1SCc1ccccc1)/c1ccccc1	11.2%
CCN(CC)C(=O)C1CCCCN1 (stereo not given)	2.6%
O=[N+]([O-])c1ccc(C=NC23CC4CC(CC(C4)C2)C3)cc1	-11.1%
O=C(O)CC(NC(=O)OCc1ccccc1)C(=O)OCc1ccccc1 (stereo not given)	17.9%
O=C(Nc1ccc(S(=O)(=O)N2CCCCC2)cc1)OC1CCCCCC1	1.1%
NCCNc1nc(NCCN)nc(N(CCN)CCN)n1	-4.9%
CC1CC(C)CN(S(=O)(=O)c2cc(Cl)c(Oc3ccc([N+](=O)[O-])cc3Cl)c(Cl)c2)C1 (stereo not given)	-28.3%
O=C1CCCCCCCCC1=O	-6.4%
O=CC(CO)CC(C=O)n1cnc2c(=O)[nH]cnc21 (stereo not given)	-16.1%
O=C(NNC(=O)C(Oc1ccccc1)c1ccccc1)C(Cl)Cl (stereo not given)	4.55%
Nc1ccc(C2=Nc3ccccc3SC(c3ccccc3O)C2)cc1 (stereo not given)	13.5%
CC(C(=O)c1ccccc1)C(=O)c1ccccc1	-13%
CC(=O)Nc1ccc(S(=O)(=O)N/N=c2/sc3ccccc3n2C)cc1N	-2.7%
CCOC(=O)C(/C=N\C(=S)Nc1ccc(OCC)cc1)=C(/O)c1ccccc1	-52.6%

From PubChem BioAssay (NCI)
